Results from PubChem BioAssay (Tox21).
Activity calls are given as the source filed them. Where a call stands in place of a potency, no number is given. Calls follow the shape of the full dose curve.
Potency is read from the fitted curve at half-maximal effect.

The molecules below were run against Estrogen receptor (Homo sapiens) (UniProt P03372) (assay: qHTS assay to identify small molecule agonists of the estrogen receptor alpha (ER-alpha) signaling pathway in the presence of an antagonist (AID 1259383; also: nearly all actives have a fitted effect of over 15% in size)). Conditions: VM7Luc4E2 cells, ERE-luciferase, +ICI-182,780, 22 h; series mostly up to 92.4 µM.
Sequence of Estrogen receptor (Homo sapiens) (P03372 whole entry, looked up): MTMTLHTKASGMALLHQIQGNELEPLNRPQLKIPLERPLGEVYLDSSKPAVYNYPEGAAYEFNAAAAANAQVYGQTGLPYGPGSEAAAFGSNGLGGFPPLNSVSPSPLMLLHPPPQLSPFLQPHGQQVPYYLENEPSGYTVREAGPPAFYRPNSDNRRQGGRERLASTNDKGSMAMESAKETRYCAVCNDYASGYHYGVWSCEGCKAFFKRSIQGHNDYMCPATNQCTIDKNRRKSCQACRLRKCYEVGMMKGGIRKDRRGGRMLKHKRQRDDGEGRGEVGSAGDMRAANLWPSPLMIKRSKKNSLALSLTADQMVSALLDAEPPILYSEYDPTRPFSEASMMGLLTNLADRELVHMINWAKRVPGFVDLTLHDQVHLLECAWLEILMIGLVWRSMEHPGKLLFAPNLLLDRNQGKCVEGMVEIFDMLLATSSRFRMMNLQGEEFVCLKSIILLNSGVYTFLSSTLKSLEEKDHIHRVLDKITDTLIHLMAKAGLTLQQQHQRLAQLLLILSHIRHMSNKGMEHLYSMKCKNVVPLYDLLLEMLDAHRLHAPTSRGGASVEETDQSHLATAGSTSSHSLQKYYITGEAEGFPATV
Description: National Center for Advancing Translational Sciences [NCATS] NIH Chemical Genomics Center [NCGC] U.S. Environmental Protection Agency [EPA] National Institutes of Environmental Health Sciences [NIEHS] National Toxicology Program [NTP] Assay overview: Estrogen receptor (ER), a member of nuclear hormone receptor plays an important role in development, metabolic homeostasis and reproduction. Two subtypes of ER, ER-alpha and ER-beta, have similar expression patterns with some uniqueness in both types. Endocrine disrupting chemicals (EDCs) and their interactions with steroid hormone receptors like ER causes disruption of normal endocrine function. Therefore, it is important to understand the effect of environmental chemicals in ER signaling pathway. For identifying ER agonists, VM7Luc4E2 cell line has been used in the current assay. VM7Luc4E2 cell line (provided by Denison MS, University of California) endogenously expresses full-length ER-alpha and is stably transfected with a plasmid containing four estrogen responsive elements (ERE) upstream of a luciferase reporter gene. This current screening for measuring luciferase reporter gene activity using VM7Luc4E2 cells against Tox21 10K library collection is a confirmation study on agonist mode screening in presence of ER-antagonist (ICI-182,780) at 10.0nM final concentration.
Assay Protocol Summary: VM7Luc4E2 cells were cultured in phenol red free assay medium containing 10% charcoal stripped FBS for 5 days prior to the assay. The cells were dispensed at 4,000 cells in 4uL of assay medium per well into white wall/solid-bottom 1536-well plates (Corning Life Sciences, Corning, NY) using a Multidrop Combi (Thermo Fisher Scientific Inc., Waltham, MA) dispenser. After the assay plates were incubated at 37C and 5% CO2 for 24hr, 1uL of 10.0nM (final concentration) ICI-182,780 or assay buffer was added using two separate tips of Flying Reagent Dispenser (FRD, Aurora Discovery, San Diego, CA). Then 23nL of compounds dissolved in DMSO at 15 concentrations and positive controls or DMSO only was transferred to the assay plates by a Pintool station (Wako, San Diego, CA). The assay plates were incubated at 37C and 5% CO2 for 22hr. For luciferase read, 4uL/well ONE-Glo reagent (Promega Corporation, Madison, WI) was added to each well using FRD and after 30min incubation at room temperature, luminescence signal was measured on ViewLux plate reader (PerkinElmer, Shelton, CT).
With COc1ccc(C(O)(c2cncnc2)C2CC2)cc1 (stereo not given) the Potency was “inactive”. For O=C(NC(=O)c1cc(F)c(F)cc1Cl)Nc1cc(F)ccc1N1CCC(C(=O)O)CC1, the Potency was “inactive”. CN(C)c1ccc(N=O)cc1 was tested, and the Potency was “inactive”. CC(C)c1ccc(NC(=O)N(C)C)cc1 was tested, and the Potency was “inactive”. CN1C[C@H](C(=O)N[C@]2(C)O[C@@]3(O)[C@@H]4CCCN4C(=O)[C@H](Cc4ccccc4)N3C2=O)C=C2c3cccc4[nH]cc(c34)C[C@H]21 was tested, and the Potency was “inactive”. With CN1C(=O)CN=C(c2ccccc2)c2cc([N+](=O)[O-])ccc21 the Potency was “inactive”. O=C([O-])c1ccccn1.O=C([O-])c1ccccn1.O=C([O-])c1ccccn1.[Cr+3] was tested, and the Potency was “inactive”. In the case of CCOP(=S)(OCC)Oc1ccc(S(C)=O)cc1 (stereo not given), the Potency is reported as “inactive”. In the case of CC[N+]1(CCOC(=O)C(O)(c2ccccc2)c2ccccc2)CCCCC1, the Potency is reported as “inactive”. In the case of CCC1(CC)C(=O)NC(=O)NC1=O, the Potency is reported as “inactive”. With CON(C)C(=O)Nc1ccc(Cl)cc1 the Potency was “inactive”. With CN[C@@H](C)[C@H](O)c1ccccc1 the Potency was “inactive”. C[N+](C)(C)CC1CO1 (stereo not given) was tested, and the Potency was “inactive”. In the case of CCOC(=O)c1cncn1C(C)c1ccccc1 (stereo not given), the Potency is reported as “inactive”. With C#C[C@]1(O)CC[C@H]2[C@@H]3CCC4=CC(=O)CCC4=C3C=C[C@@]21CC the Potency was 1.06 µM (active). COc1cc(CC(C)N)c(OC)cc1Br (stereo not given) was tested, and the Potency was “inactive”. O=C(CCl)CCl was tested, and the Potency was “inactive”. With CCCCCCCCn1sccc1=O the Potency was “inactive”. In the case of CC(C)(C)c1ccc(CCOc2ncnc3ccccc23)cc1, the Potency is reported as “inactive”. In the case of CN1CC[C@]23c4c5ccc(O)c4O[C@H]2[C@@H](O)CC[C@H]3[C@H]1C5, the Potency is reported as “inactive”. With C=CCN1C[C@H](C)N([C@H](c2ccc(C(=O)N(CC)CC)cc2)c2cccc(OC)c2)C[C@H]1C the Potency was “inactive”. For C=CCOC(=O)C(C)(C)OC(=O)c1cc(-n2c(=O)cc(C(F)(F)F)n(C)c2=O)ccc1Cl, the Potency was “inactive”. O=C(O)C(O)C(O)C(=O)O (stereo not given) was tested, and the Potency was “inactive”. In the case of O=C(O)C(F)(F)C(F)(F)C(F)(F)C(F)(F)C(F)(F)C(F)(F)C(F)(F)C(F)(F)F, the Potency is reported as “inactive”. For c1ccc2sc(SNC3CCCCC3)nc2c1, the Potency was “inactive”. With CCOP(=S)(OCC)SCSc1cc(Cl)ccc1Cl the Potency was “inactive”. With CCSCc1ccccc1OC(=O)NC the Potency was “inactive”. In the case of CCCC(C)(COC(N)=O)COC(=O)NC(C)C (stereo not given), the Potency is reported as “inactive”. For CCOc1cccc(C2(N3CCN(c4ccccc4)CC3)CCC(C)CC2)c1 (stereo not given), the Potency was “inactive”. For O=C(Cc1ccccc1)OCCc1ccccc1, the Potency was “inactive”. C[N+]1(CCF)[C@@H]2CC[C@H]1CC(OC(=O)C(O)(c1ccccc1)c1ccccc1)C2 (stereo not given in full) was tested, and the Potency was “inactive”. In the case of CCCN(CCC)C(=O)Cc1c(-c2ccc(Cl)cc2)nc2ccc(Cl)cn12, the Potency is reported as “inactive”. With CCCCC#N the Potency was “inactive”. In the case of COCc1cnc(C2=NC(C)(C(C)C)C(=O)N2)c(C(=O)O)c1 (stereo not given), the Potency is reported as “inactive”. For NP(N)(=O)NC(=O)c1ccc(F)cc1, the Potency was “inactive”. For Cc1cnc(C2=NC(C)(C(C)C)C(=O)N2)c(C(=O)O)c1 (stereo not given), the Potency was “inactive”. Cc1nc2ccccc2c(=O)n1-c1ccccc1Cl was tested, and the Potency was “inactive”. For CC(C)(C)NCC(O)c1ccccc1Cl (stereo not given), the Potency was “inactive”. O=C(O)C(F)(F)C(F)(F)C(F)(F)C(F)(F)C(F)(F)F was tested, and the Potency was “inactive”. CN(C1CCCCC1)C1CCCCC1 was tested, and the Potency was “inactive”.
